Source: PubChem BioAssay
The source made the active and inactive calls.

Experiments:
[1] = tested on: Plasmodium falciparum Sir2 (PF13_0152, Sir2A); assay: pfSir2 binders on small-molecule microarrays, primary screen, biochemical, small-molecule microarray, 635 nm fluorescence (AID 1098); settings: small-molecule microarray binding, fluorescence 635 nm; higher = more signal;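 also: score merges spot fluorescence intensity with its signal-to-noise ratio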
[2] = small-molecule microarray binders of probe aDKK1, primary screen, biochemical, biotinylated probe, 635/667 nm fluorescence (AID 1099); settings: higher = more signal;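 also: score merges 667nm spot fluorescence with signal to noise across triplicate slides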
[3] = small-molecule microarray binders of probe aCHRDL2, primary screen, biochemical, biotinylated probe, 635/667 nm fluorescence (AID 1100); settings: higher = more signal
[4] = splicing luciferase reporter signal modulators, primary screen, spliceosome inhibition project, cell-based, HEK293, splice +/- reporter (AID 1101); settings: luminescence, 24 h, higher = more signal, called active from +8 up or from −8 down;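 also: HEK293 cells carrying a splicing-competent luciferase reporter gene; test concentration not given here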
[5] = biological target: Fibroblast growth factor 10 (Homo sapiens) (UniProt O15520); assay: FGF10 binders on small-molecule microarrays, primary screen, biochemical, small-molecule microarray, 635 nm fluorescence (AID 1102); settings: FGF10 binding, fluorescence 635 nm, higher = more signal
[6] = tested on: glycogen synthase kinase-3 (GSK3A per assay name; protocol says GSK3B); assay: GSK3 binders on small-molecule microarrays, primary screen, biochemical, small-molecule microarray, 635 nm fluorescence, GSK3A (AID 1103); settings: small-molecule microarray binding, fluorescence 635 nm; higher = more signal; also: the record names both GSK3A and GSK3B
[7] = biological target: Epidermal growth factor receptor (Homo sapiens) (UniProt P00533); assay: EGFR binders on small-molecule microarrays, primary screen, biochemical, small-molecule microarray, 635 nm fluorescence (AID 1104); settings: EGFR binding, higher = more signal;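 also: score merges 667 nm emission intensity with spot signal to noise over triplicate slides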
[8] = biological target: Follistatin-related protein 3 (Homo sapiens) (UniProt O95633); assay: FSTL3 binders on small-molecule microarrays, primary screen, biochemical, small-molecule microarray, 635 nm fluorescence (AID 1105); settings: FSTL3 binding, higher = more signal;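 also: score merges emission near 667 nm and signal to noise per printed spot across three slides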
[9] = biological target: Dickkopf-related protein 1 (Homo sapiens) (UniProt O94907); assay: DKK1 binders on small-molecule microarrays, primary screen, biochemical, small-molecule microarray, 635 nm fluorescence scan (AID 1106); settings: DKK1 binding, higher = more signal;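 also: score merges emission near 667 nm with signal to noise over three replicate slides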
[10] = tested on: Inhibin beta A chain (activin A); assay: INHBA (activin A) binders on microarrays, primary screen, biochemical, small-molecule microarray, 635 nm fluorescence scan (AID 1107); settings: small-molecule microarray binding, higher = more signal;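 also: mouse activin A protein probed at 4.33 µg/mL on printed slides; score merges bound-protein fluorescence near 667 nm with spot signal-to-noise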
[11] = tested on: Human papillomavirus type 1a protein E7 (residues 44-93); assay: HPV1a E7 fragment binders on microarrays, primary screen, biochemical, small-molecule microarray, residues 44-93, 635 nm fluorescence (AID 1108); settings: small-molecule microarray binding, fluorescence 635 nm; higher = more signal;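 also: E7 fragment applied at 1 µg/mL in TBST for 1 h at 4 C; score combines spot fluorescence with its signal to noise ratio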
[12] = modulators of HCV replicon luciferase signal, primary screen, HCV replication inhibitor project, Huh7 cells, luciferase reporter (AID 1109); settings: 48 h, higher = more signal;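 also: huh7 hepatoma cells harbouring a luciferase neomycin HCV replicon reporter; luciferase luminescence as measure of HCV replicon replication; test concentration not given here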
[13] = biological target: Left-right determination factor 2 (Homo sapiens) (UniProt O00292); assay: LEFTY2 binders on small-molecule microarrays, primary screen, biochemical, small-molecule microarray, 635 nm fluorescence scan (AID 1110); settings: LEFTY2 binding, higher = more signal
[14] = biological target: Calmodulin-1 (Homo sapiens) (UniProt P0DP23); assay: CALM1 binders on microarrays, EGTA buffer, profiling panel, biochemical, small-molecule microarray, Cy5-labelled CALM1 (AID 1111); settings: Cy5-CALM1 binding fluorescence, higher = more signal;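 also: labelled calmodulin applied in Tris saline Tween buffer holding calcium plus EGTA and DTT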
[15] = biological target: Calmodulin-1 (Homo sapiens) (UniProt P0DP23); assay: calcium-bound CALM1 binders on microarrays, profiling panel, artefact control for SMM control-protein annotation, biochemical, small-molecule microarray, Cy5-labelled CALM1, plus calcium (AID 1112); settings: Cy5-CALM1 binding fluorescence, higher = more signal;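 also: score merges spot fluorescence with signal to noise from triplicate slides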
[16] = small-molecule microarray binders of probe aWnt5a, primary screen, biochemical, biotinylated probe, 635/667 nm fluorescence (AID 1113); settings: higher = more signal;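 also: score merges 667 nm fluorescence intensity with signal-to-noise per printed feature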
[17] = small-molecule microarray binders of probe aShh, primary screen, biochemical, biotinylated probe, 635/667 nm fluorescence (AID 1114); settings: higher = more signal;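 also: probe is biotin-labelled aShh protein from a stem cell growth factor screen; measures binding of labelled protein to compounds printed on the slide; score merges feature fluorescence at 667 nm with signal-to-noise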
[18] = small-molecule microarray binders of probe aNog, primary screen, biochemical, biotinylated probe, 635/667 nm fluorescence (AID 1115); settings: higher = more signal;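 also: probe is biotinylated aNog protein used at 0.15 µg/mL for 1 h at 4 C; z-score combines 667 nm fluorescence of each spot with its signal to noise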
[19] = biological target: Torsin-1A-interacting protein 1 (Homo sapiens) (UniProt Q5JTV8); assay: LAP1 binders from COS7 cell lysate, primary screen, small-molecule microarray, 635/667 nm fluorescence (AID 1116); settings: COS7-hLAP1 lysate binding, 635 nm fluorescence, higher = more signal
[20] = biological target: Alpha-bungarotoxin (Bungarus multicinctus) (UniProt P60615); assay: alpha-bungarotoxin binders on microarray, profiling panel, artefact control for SMM control protein annotation, biochemical, small-molecule microarray, Alexa647 label, 635/667 nm fluorescence (AID 1117); settings: alpha-BTX-A647 binding fluorescence, higher = more signal
Alpha-bungarotoxin (Bungarus multicinctus), sequence (P60615 whole entry, looked up): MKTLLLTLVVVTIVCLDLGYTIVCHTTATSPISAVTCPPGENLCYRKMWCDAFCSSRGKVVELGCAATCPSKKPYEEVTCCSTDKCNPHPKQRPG

Epidermal growth factor receptor (Homo sapiens), sequence (P00533 whole entry, looked up): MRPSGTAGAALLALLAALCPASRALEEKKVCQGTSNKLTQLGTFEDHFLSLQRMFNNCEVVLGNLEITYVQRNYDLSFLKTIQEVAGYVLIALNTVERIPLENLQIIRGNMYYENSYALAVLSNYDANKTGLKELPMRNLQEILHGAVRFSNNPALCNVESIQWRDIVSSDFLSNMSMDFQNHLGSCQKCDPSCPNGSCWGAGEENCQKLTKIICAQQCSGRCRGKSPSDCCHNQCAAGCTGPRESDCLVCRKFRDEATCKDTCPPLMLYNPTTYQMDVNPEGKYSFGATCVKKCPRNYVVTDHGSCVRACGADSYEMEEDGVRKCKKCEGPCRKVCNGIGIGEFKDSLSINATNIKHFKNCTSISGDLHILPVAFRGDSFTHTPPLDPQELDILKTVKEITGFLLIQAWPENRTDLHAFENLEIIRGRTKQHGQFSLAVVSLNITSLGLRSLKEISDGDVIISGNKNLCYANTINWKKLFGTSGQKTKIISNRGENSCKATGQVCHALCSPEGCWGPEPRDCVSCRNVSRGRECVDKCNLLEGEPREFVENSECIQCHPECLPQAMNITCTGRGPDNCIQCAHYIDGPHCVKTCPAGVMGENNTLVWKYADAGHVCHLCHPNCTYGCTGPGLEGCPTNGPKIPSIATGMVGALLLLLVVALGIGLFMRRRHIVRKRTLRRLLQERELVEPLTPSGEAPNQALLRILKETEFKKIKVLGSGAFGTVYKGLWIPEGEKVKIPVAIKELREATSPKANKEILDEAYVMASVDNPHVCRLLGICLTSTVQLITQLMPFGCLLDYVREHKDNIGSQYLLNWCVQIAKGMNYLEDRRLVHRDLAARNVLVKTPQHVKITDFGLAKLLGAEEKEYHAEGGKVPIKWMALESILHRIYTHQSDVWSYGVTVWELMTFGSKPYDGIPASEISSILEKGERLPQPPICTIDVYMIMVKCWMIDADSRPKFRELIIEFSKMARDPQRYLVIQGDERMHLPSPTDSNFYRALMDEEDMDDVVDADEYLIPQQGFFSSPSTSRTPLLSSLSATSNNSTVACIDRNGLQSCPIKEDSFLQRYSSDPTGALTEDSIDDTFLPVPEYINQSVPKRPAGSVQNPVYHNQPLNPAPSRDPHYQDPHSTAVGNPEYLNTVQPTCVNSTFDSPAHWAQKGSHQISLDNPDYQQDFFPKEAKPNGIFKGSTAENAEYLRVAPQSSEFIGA
Dickkopf-related protein 1 (Homo sapiens), sequence (O94907 whole entry, looked up): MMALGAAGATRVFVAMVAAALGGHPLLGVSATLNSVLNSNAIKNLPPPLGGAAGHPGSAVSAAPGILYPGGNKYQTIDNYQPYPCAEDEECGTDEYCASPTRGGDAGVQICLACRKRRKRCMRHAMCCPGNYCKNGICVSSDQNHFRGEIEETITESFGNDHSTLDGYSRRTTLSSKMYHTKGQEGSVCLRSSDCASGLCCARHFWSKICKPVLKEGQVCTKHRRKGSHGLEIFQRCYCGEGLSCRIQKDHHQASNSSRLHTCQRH
Follistatin-related protein 3 (Homo sapiens), sequence (O95633 whole entry, looked up): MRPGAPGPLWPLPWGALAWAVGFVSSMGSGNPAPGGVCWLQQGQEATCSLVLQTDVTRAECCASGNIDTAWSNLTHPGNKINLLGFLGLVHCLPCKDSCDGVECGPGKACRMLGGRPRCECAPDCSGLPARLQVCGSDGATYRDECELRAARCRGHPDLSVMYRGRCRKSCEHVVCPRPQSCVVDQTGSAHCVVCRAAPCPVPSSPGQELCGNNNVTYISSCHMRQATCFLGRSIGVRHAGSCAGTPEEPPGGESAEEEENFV
Fibroblast growth factor 10 (Homo sapiens), sequence (O15520 whole entry, looked up): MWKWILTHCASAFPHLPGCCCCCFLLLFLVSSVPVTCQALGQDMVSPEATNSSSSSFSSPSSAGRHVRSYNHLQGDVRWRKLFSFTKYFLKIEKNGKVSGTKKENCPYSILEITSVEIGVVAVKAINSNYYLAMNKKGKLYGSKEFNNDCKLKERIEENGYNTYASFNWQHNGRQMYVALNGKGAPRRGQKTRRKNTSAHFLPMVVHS
Torsin-1A-interacting protein 1 (Homo sapiens), sequence (Q5JTV8 whole entry, looked up): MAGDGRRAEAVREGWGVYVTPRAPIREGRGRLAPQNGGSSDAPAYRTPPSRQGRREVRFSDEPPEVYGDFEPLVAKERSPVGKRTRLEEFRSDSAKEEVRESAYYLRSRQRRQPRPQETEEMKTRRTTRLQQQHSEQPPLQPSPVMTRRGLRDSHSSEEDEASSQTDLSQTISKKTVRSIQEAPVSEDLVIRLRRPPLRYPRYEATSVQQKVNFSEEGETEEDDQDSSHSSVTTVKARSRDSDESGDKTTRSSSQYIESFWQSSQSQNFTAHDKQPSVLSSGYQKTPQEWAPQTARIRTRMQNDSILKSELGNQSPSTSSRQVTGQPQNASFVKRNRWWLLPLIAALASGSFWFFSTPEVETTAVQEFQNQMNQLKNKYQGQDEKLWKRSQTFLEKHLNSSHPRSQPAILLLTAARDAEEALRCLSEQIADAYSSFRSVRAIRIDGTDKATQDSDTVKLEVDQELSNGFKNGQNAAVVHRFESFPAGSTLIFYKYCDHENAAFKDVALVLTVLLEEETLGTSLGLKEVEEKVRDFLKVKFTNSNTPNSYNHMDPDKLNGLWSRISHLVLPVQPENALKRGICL
Left-right determination factor 2 (Homo sapiens), sequence (O00292 whole entry, looked up): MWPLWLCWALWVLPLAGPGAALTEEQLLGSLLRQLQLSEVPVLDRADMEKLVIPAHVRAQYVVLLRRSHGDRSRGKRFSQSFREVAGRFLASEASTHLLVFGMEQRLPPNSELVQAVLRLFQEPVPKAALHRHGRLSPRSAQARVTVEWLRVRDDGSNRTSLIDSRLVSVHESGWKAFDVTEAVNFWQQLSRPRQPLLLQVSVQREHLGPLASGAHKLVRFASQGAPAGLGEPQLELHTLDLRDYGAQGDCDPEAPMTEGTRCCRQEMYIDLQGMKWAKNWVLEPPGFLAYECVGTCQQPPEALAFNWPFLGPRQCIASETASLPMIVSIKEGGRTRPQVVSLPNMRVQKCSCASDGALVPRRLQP

| SMILES | composite z-score [1] | composite z-score [2] | composite z-score [3] | z-score [4] | composite z-score [5] | composite z-score [6] | composite z-score [7] | composite z-score [8] | composite z-score [9] | composite z-score [10] | composite z-score [11] | z-score [12] | composite z-score [13] | composite z-score [14] | composite z-score [15] | composite z-score [16] | composite z-score [17] | composite z-score [18] | composite z-score [19] | composite z-score [20] |
| --- | --- | --- | --- | --- | --- | --- | --- | --- | --- | --- | --- | --- | --- | --- | --- | --- | --- | --- | --- | --- |
| COc1ccc(CCNC(=O)[C@@]2(Sc3ccc(C)cc3)CC(=O)N(C(C)C)[C@@H]2c2ccc(CO)cc2)cc1 | 1.41 | 0.0055 | 0.983 | 0.239 (inactive) | -0.855 | -0.897 | -2.03 | -1.45 | -2 | -0.87 | 0.889 | -0.887 | -2.73 | 0.359 | -0.242 | -0.28 | 0.0121 | -0.209 | -1.16 | -0.563 |
| Cc1ccc(S[C@]2(C(=O)NCC(F)(F)F)CC(=O)N(C3CCCCC3)[C@@H]2c2ccc(CO)cc2)cc1 | 1.58 | 0.433 | 0.83 | 0.113 (inactive) | 0.162 | -0.374 | -0.235 | -0.517 | -1.09 | -0.0076 | 0.82 | -0.759 | -0.431 | 1.26 | 0.27 | -0.1 | 0.0875 | -0.546 | -0.163 | 0.28 |
| C=CCN1C(=O)[C@]2(O[C@H](CCO)[C@@H]([Si](C)(C)c3ccc(OC)cc3)[C@@H]2C)c2ccccc21 | 0.504 | -0.141 | 0.837 | -3.11 (inactive) | -0.876 | -0.73 | -0.66 | -0.608 | -1.27 | 0.456 | 0.925 | -5.21 | -0.774 | -0.0667 | -0.0278 | -0.232 | -0.358 | -0.118 | -0.547 | -0.0693 |
| COC(=O)[C@@H]1N=C(c2ccc(OCCCO)cc2)O[C@@H]1c1ccccc1CN=[N+]=[N-] | -0.418 | 0.502 | 1.2 | 0.0193 (inactive) | -0.648 | -1.01 | -0.428 | -0.547 | -1.36 | 0.778 | 1.41 | -2.67 | -0.769 | 0.393 | -0.292 | 0.0224 | 0.131 | 1.29 | 0.609 | 0.893 |
| C=CCOC(=O)[C@H]1[C@@H]2C(=O)O[C@@H](c3ccccc3)[C@@H](c3ccccc3)N2[C@@H](c2ccc(OCCOC(=O)[C@@H]3C[C@@H]4C(=O)N[C@@H](CC(C)C)C(=O)N4[C@@H]3c3ccc(O)cc3)cc2)[C@]12C(=O)Nc1ccc(I)cc12 | 1.09 | 0.0615 | -0.0756 | -1.41 (inactive) | 0.649 | 1.13 | 0.993 | 0.644 | 0.928 | -0.0053 | 1.37 | -1.16 | 0.835 | 1.81 | 0.303 | 0.0095 | -0.0553 | 0.287 | 1.47 | 0.912 |
| C=CCOC(=O)[C@H]1[C@@H]2C(=O)O[C@@H](c3ccccc3)[C@@H](c3ccccc3)N2[C@@H](c2ccc(OCCOC(=O)[C@H]3C[C@H]4C(=O)NCC(=O)N4[C@H]3c3ccc(O)cc3)cc2)[C@]12C(=O)Nc1ccc(I)cc12 | 1.41 | -0.144 | -0.335 | 0.0882 (inactive) | 0.669 | 0.821 | 0.63 | 0.915 | 1.12 | 0.236 | 0.429 | -1.58 | 0.788 | 0.275 | 0.295 | -0.1 | -0.367 | -0.158 | 0.365 | -0.303 |
| CC(C)(C)OC(=O)CC[C@]1(C(N)=O)N=C(c2ccc(OCCCO)cc2)O[C@H]1c1ccccc1CN=[N+]=[N-] | 1.62 | 1.11 | 1.2 | -0.26 (inactive) | 1.44 | 1.28 | -0.643 | 0.0115 | -0.395 | 0.0976 | 0.6 | 1.46 | -0.63 | 2.67 | 1.73 | -0.096 | 0.84 | -0.143 | 2.26 | 1.46 |
| C[N+](C)(C)CCCC[C@@H]1NC(=O)[C@H]2C[C@@H](C(=O)NCCCCCNC(=O)CS)[C@@H](c3ccc(O)cc3)N2C1=O | 1.43 | -0.0443 | 0.161 | -0.744 (inactive) | 0.499 | 0.57 | 0.0872 | -0.0399 | 0.312 | 0.425 | 0.727 | 0.215 | 0.355 | 0.956 | 0.213 | 0.0101 | -0.0553 | -0.373 | 2.49 | -0.256 |
| COc1ccccc1CN1C(=O)c2ccccc2[C@@H](C(=O)NCCCN(C)C)[C@@H]1c1ccc(CO)cc1 | 1.31 | 0.503 | -0.205 | -0.0655 (inactive) | 0.0373 | -0.841 | -0.127 | -0.235 | 0.271 | 0.545 | -1.09 | -1.98 | 0.155 | -0.388 | -0.298 | -0.0529 | -0.0263 | -0.337 | 0.55 | 0.256 |
